PubChem BioAssay
Unmarked numbers belong to inactive results. The source made the active and inactive calls.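 How the source made its calls: active means compound raises insulin release from rat beta cells at 5 mM glucose, no numeric limit stated; inactive means the rest.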

Test: stimulators of insulin release from INS-1E, primary screen, cell-based, 5 mM glucose, NPC library (AID 1117329); further: reference of the scale not given here
Conditions: rat INS-1E insulin secretion, at 10 µM, stronger effect = higher value

| Compound | insulin secretion stimulation |
| --- | --- |
| O=c1[nH]cc(F)c(=O)[nH]1 | -3% |
| CCc1nc(N)nc(N)c1-c1ccc(Cl)cc1 | 1.3% |
| CCc1cccc2c3c([nH]c12)C(CC)(CC(=O)O)OCC3 (centres undefined) | -0.3% |
| Nc1ncn([C@@H]2O[C@H](CO)[C@@H](O)[C@H]2O)c(=O)n1 | 0.5% |
| Cc1ccccc1C(OCCN(C)C)c1ccccc1 (centres undefined) | 39.3% (active) |
| Cc1ccc(C)c(OCCCC(C)(C)C(=O)O)c1 | -1% |
| NC(=O)c1cnccn1 | -1.9% |
| CCCCCCNC(=O)n1cc(F)c(=O)[nH]c1=O | 0.3% |
| COC1=CC(=O)C[C@@H](C)[C@]12Oc1c(Cl)c(OC)cc(OC)c1C2=O | 6.2% |
| Cc1ncc([N+](=O)[O-])n1CC(C)O (centres undefined) | -0.9% |
| N[C@@H](C(=O)N[C@@H]1C(=O)N2C(C(=O)O)=C(Cl)CS[C@H]12)c1ccccc1 | 1.9% |
| CO[C@@]1(NC(=O)Cc2cccs2)C(=O)N2C(C(=O)O)=C(COC(N)=O)CS[C@@H]21 | 2.1% |
| OCCN1CCN(CCCN2c3ccccc3Sc3ccc(C(F)(F)F)cc32)CC1 | 8.85% |
| CN(C)CCOC(c1ccc(Cl)cc1)c1ccccn1 (centres undefined) | 46.5% (active) |
| Cc1onc(-c2c(Cl)cccc2Cl)c1C(=O)N[C@@H]1C(=O)N2[C@@H]1SC(C)(C)[C@@H]2C(=O)O | 1.5% |
| COc1cc2nc(N(C)CCCNC(=O)C3CCCO3)nc(N)c2cc1OC (centres undefined) | -0.3% |
| NS(=O)(=O)c1cc(C2(O)NC(=O)c3ccccc32)ccc1Cl (centres undefined) | 0.8% |
| CN(C)CCc1c[nH]c2ccc(C[C@H]3COC(=O)N3)cc12 | 1.2% |
| Cc1ccc(-c2cc(C(F)(F)F)nn2-c2ccc(S(N)(=O)=O)cc2)cc1 | -0.6% |
| CN[C@H]1CC[C@@H](c2ccc(Cl)c(Cl)c2)c2ccccc21 | 11.8% |

| Compound | insulin secretion stimulation |
| --- | --- |
| O=S(=O)(O)CCS | 1.6% |
| C/C=C/C(=O)N(CC)c1ccccc1C | -0.4% |
| COc1ccc(OC)c(C(O)CNC(=O)CN)c1 (centres undefined) | 2.7% |
| Cn1cnc([N+](=O)[O-])c1Sc1ncnc2nc[nH]c12 | 0.2% |
| c1ccc2[nH]c(-c3cscn3)nc2c1 | -1.2% |
| CCCNCC(O)COc1ccccc1C(=O)CCc1ccccc1 (centres undefined) | 32.4% (active) |
| NC(=O)N1c2ccccc2CC(=O)c2ccccc21 | -0.8% |
| Cc1cn([C@H]2C[C@H](N=[N+]=[N-])[C@@H](CO)O2)c(=O)[nH]c1=O | -1.7% |
| CN(CCOc1ccc(CC2SC(=O)NC2=O)cc1)c1ccccn1 (centres undefined) | -0.5% |
| COc1ccccc1OCC(O)COC(N)=O (centres undefined) | -1.2% |
| OC(CCN1CCCC1)(c1ccccc1)C1CCCCC1 (centres undefined) | 6.4% |
| O=C1C(CCS(=O)c2ccccc2)C(=O)N(c2ccccc2)N1c1ccccc1 (centres undefined) | 2.6% |
| COC(=O)Nc1nc2ccc(C(=O)c3ccccc3)cc2[nH]1 | -0.3% |
| CCn1cc(C(=O)O)c(=O)c2cc(F)c(N3CCN(C)CC3)cc21 | -0.5% |
| CN1CCCC(n2nc(Cc3ccc(Cl)cc3)c3ccccc3c2=O)CC1 (centres undefined) | 5.8% |
| NCc1ccc(S(N)(=O)=O)cc1 | -0.5% (active) |
| Clc1ccc2c(c1)C(N1CCNCC1)=Nc1ccccc1O2 | 16.5% |
| CC(C)(C)NCC(O)COc1cccc2c1C[C@H](O)[C@H](O)C2 (some centres undefined) | -1.2% |
| NS(=O)(=O)c1cc2c(cc1Cl)NC=NS2(=O)=O | -0.7% |
